Compound activity (PubChem)
TbPYK inhibitor = T. brucei pyruvate kinase inhibition | Q57TT1 | TbPYK enzyme, Kinase-Glo Plus ATP luminescence, 45 min | Potency, µM (series often up to 76.8 µM), actives largely listed as inhibitors | actives 0.12% (n = 410,000); also: nearly all actives have a fitted effect of over 50% in size
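In this concentration-response screen, enzyme-free wells defined baseline while DMSO plates tracked drift. Each reaction combined TbPYK, substrate, compound and 130 uM ADP for 45 min at room temperature. Kinase-Glo Plus luminescence gave the signal.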
Giardia FBPA inh = inhibitors of Giardia lamblia fructose-1,6-bisphosphate aldolase. A8B2U2. purified Giardia FBPA. Potency, µM (highest dose often 59.6 µM), usual class: inhibitors. actives 0.71% (n = 290,000); also: nearly all actives have a fitted effect of over 55% in size
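Giardia FBPA (40 nM reagent) was preincubated 10 min at RT with compound (up to 57.5 uM final), then substrate plus GAPDH/TPI/NAD/arsenate coupling system with diaphorase/resazurin was added; resorufin fluorescence (525/598 nm) was read after 20 min.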
Sm TGR inh = blocks Schistosoma mansoni thioredoxin glutathione reductase | Potency, µM (top dose mostly 114 µM), hits mostly inhibitors | purified TGR, DTNB reduction, TNB absorbance 405 nm | actives 3% (n = 360,000) | Q962Y6; also: nearly all actives have a fitted effect of over 60% in size
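TGR 20 nM + NADPH 100 uM (dispensed conc.), cpd preinc 15 min RT; start with NADPH (500 uM addition) then DTNB (15 mM addition). Kinetic TNB absorbance, 405 nm filter. Four-parameter Hill fit across titration.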
Cycloheximide cs = counter-screen hit for Shiga toxin inhibitors, cycloheximide; cell reporter, cycloheximide protein synthesis inhibition counterscreen; max response, %; actives 12% (n = 300,000); AID 2314; in the data active = max response mostly above about 13%, no sharp cut-off; inactive = mostly below about 14%; also: read at 38.3 µM for the half of the compounds with a filed dose
LmPK inh = inhibitors of Leishmania mexicana pyruvate kinase | Q27686 | actives 0.37% (n = 290,000) | Potency, µM (doses to about 57.5 µM), most hits filed as inhibitors | purified LmPK, Kinase-Glo ATP luminescence, 1 h
Target sequence (Q27686 whole entry, looked up): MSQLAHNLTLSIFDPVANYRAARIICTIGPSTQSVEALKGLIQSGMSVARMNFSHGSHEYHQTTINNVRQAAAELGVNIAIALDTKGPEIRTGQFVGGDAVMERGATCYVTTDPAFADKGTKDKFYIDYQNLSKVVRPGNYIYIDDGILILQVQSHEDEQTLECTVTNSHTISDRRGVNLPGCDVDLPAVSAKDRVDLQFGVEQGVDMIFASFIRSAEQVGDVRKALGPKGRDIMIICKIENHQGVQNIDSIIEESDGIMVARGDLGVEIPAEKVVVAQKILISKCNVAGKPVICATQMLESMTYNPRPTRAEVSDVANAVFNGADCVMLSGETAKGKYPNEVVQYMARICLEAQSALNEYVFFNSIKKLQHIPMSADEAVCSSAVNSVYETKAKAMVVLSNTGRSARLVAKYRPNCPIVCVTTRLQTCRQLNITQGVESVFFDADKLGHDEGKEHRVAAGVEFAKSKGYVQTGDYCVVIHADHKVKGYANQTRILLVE
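ATP generated from ADP (0.1 mM) and PEP (0.5 mM) by 0.1 nM LmPK over 1 h at room temperature (pH 7.2 imidazole buffer) was detected by coupled luciferase luminescence. Values were normalized to uninhibited and no-enzyme wells.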
Shiga inhibitor = inhibitors of Shiga toxin in Vero cells; Vero cells, Shiga toxin protein synthesis inhibition reporter; inhibition, % at 38.7 µM; actives 9.2% (n = 290,000); AID 2315; in the data active = inhibition mostly above about 28%, no sharp cut-off; inactive = mostly below about 43%
Large screens that a line does not name were inactive. The entries come from a sample that favours hits as a whole. Unless noted, calls follow the shape of the dose curve; as a rule, active = well fitted curve in the direction sought with a large enough effect; inconclusive = small, poorly fitted or top-dose-only effect, or another doubt; inactive = no such curve, though single readings can be large; an effect the other way counts as inactive or inconclusive.

Cc1ccc(N2C(=O)CC(Sc3ccccc3C(=O)O)C2=O)cc1 (stereo not drawn)	Sm TGR inh 13µM
O=c1c2ccccc2cnn1CCOc1ccccc1	TbPYK inhibitor inconclusive, LmPK inh 13µM
CC(C)(C)C(=O)CSc1nnc(Nc2ccccc2)s1	Cycloheximide cs 34
Cc1ccc(-n2nc3ccc(NC(=O)c4ccc5c(c4)OCO5)cc3n2)cc1	none
O=C(CSc1nnc(-c2cccs2)o1)c1cccs1	Cycloheximide cs 93, Shiga inhibitor 88
COC(=O)C1=C(C)N(Cc2ccccc2)C(=O)/C1=C\c1ccco1	Sm TGR inh 8.9µM
COc1ccc(-c2cc3cc(OC)c(OC)cc3cn2)cc1	none (no result: Giardia FBPA inh, Sm TGR inh, Cycloheximide cs, LmPK inh, Shiga inhibitor)
CC(C)NCC(O)c1ccc2ccccc2c1 (stereo not drawn)	none (no result: Cycloheximide cs, LmPK inh, Shiga inhibitor)
COc1ccc(C(=O)Nc2ccc3c(c2)n(C)c(=O)n3C)cc1OC	none
O=C(Nc1cccc(NC(=O)c2ccc(-c3ccc(Br)cc3)o2)c1)c1ccccc1	none
c1ccc(-n2cnnc2SCc2nc3ccccc3s2)cc1	Cycloheximide cs 60, Shiga inhibitor 61
CCCCc1ccc(NC(=O)CN(C)CC(=O)Nc2ccccc2Cl)cc1	none
CC(=O)Nc1ccc2c(c1)ncn2C	none
O=C1C2C3C=CC(C3=C3CCCCC3)C2C(=O)N1c1ccccc1 (stereo not drawn)	Sm TGR inh 16µM
O=C(Nc1ncccc1O)c1ccc2c(c1)OCCO2	none (no result: Giardia FBPA inh, Cycloheximide cs, LmPK inh, Shiga inhibitor)
O=C(Nc1cccc(-n2cnnn2)c1)c1ccco1	none
CCOC(=O)c1sc(=NC(=O)c2ccc(C)c(C)c2)n(C)c1C	Cycloheximide cs 63, Shiga inhibitor 67
c1cc2c(cc1Nc1nc(-c3ccc4c(c3)OCO4)cs1)OCCO2	Cycloheximide cs 63.5, Shiga inhibitor 77.5
COc1ccc(NC(=O)C2CCCN(c3cnccn3)C2)cc1 (stereo not drawn)	none (no result: Giardia FBPA inh)
O=C(C[n+]1ccccc1)Nc1nc2ccccc2s1	Cycloheximide cs 21
CCOC(=O)c1cccc(NC(=O)c2cc3sccc3n2C)c1	Cycloheximide cs 39.4, Shiga inhibitor 45.5
Nc1c(C(=O)N/N=C/c2cccnc2)cnn1-c1ccccc1	Cycloheximide cs 47, Shiga inhibitor 51
O=C(CNc1ccccc1C(=O)O)c1ccccc1	Cycloheximide cs 18
O=c1c2ccccc2oc2ccc(NCCCN3CCOCC3)cc12	Cycloheximide cs 35.6, Shiga inhibitor 43.3
Cc1cccn2c(N)c(-c3ccccc3)nc12	Cycloheximide cs 20, LmPK inh inconclusive
O=C(COCc1cc(-c2ccco2)on1)Nc1ccc(OC(F)(F)F)cc1	none (no result: Giardia FBPA inh, Cycloheximide cs, LmPK inh, Shiga inhibitor)
CC(C)Nc1ncnc2c1cnn2-c1ccccc1	Cycloheximide cs 23, Shiga inhibitor 24
Cc1[nH]c2ccccc2c1C1=CC(=O)C=CC1=O	TbPYK inhibitor 4µM (no result: Giardia FBPA inh, Sm TGR inh, Cycloheximide cs, LmPK inh, Shiga inhibitor)
O=C(/C=C/c1cccs1)Nc1ccc([N+](=O)[O-])cc1	Cycloheximide cs 48, Shiga inhibitor 30
CN(CCOc1ccc(-c2ccn(S(=O)(=O)c3c(Cl)cccc3Cl)n2)cc1)c1ccccn1	none
Cc1cc2c(n1-c1ccc(C(=O)NCc3ccccc3Cl)cc1)CCCC2	Sm TGR inh inconclusive (no result: Giardia FBPA inh, Cycloheximide cs, LmPK inh, Shiga inhibitor)
C[C@@]12CCC(=O)C[C@@H]1CC[C@@H]1[C@@H]2CC[C@]2(C)C(=O)CC[C@@H]12	none (no result: TbPYK inhibitor, Sm TGR inh, Cycloheximide cs, LmPK inh, Shiga inhibitor)
N#Cc1ccc2c(=O)n(-c3ccccc3)sc2c1	TbPYK inhibitor 3.16µM (no result: Giardia FBPA inh, Sm TGR inh, Cycloheximide cs, LmPK inh, Shiga inhibitor)
CCN(CC)c1ccc(/C=N/Nc2ccccc2)c(O)c1	Giardia FBPA inh inconclusive, Sm TGR inh 10µM, Cycloheximide cs 23
CCOC(=O)CSC1=NC(=O)CS1	Sm TGR inh 32µM
COc1ccc(NC(=O)c2nn(C)cc2[N+](=O)[O-])cc1	Cycloheximide cs 15
Cc1c(/C(O)=C2/C(=O)C(=O)N(Cc3cccnc3)C2c2ccccn2)cnn1-c1ccccc1 (stereo not drawn)	Cycloheximide cs 34 (no result: Sm TGR inh)
COc1ccc(NC(=O)c2cc3ccccc3o2)cc1	Cycloheximide cs 39, Shiga inhibitor 94
CN1CCN(S(=O)(=O)c2cccc(C(=O)N3CCN(c4ccccc4)CC3)c2)CC1	none (no result: Giardia FBPA inh, Sm TGR inh, Cycloheximide cs, LmPK inh, Shiga inhibitor)
COc1ccc(-c2nnc(SCC(=O)NC3CCCCC3)n2N)cc1	none (no result: Giardia FBPA inh, Cycloheximide cs, LmPK inh, Shiga inhibitor)
COc1ccccc1-c1ccc(Nc2cccc(C(F)(F)F)c2)nn1	Cycloheximide cs 14.8
Cc1ccc(C(=O)Nc2nnc(Cc3ccccc3)s2)cc1	none
Cc1ccc(C)c(C(=O)CSc2nnnn2-c2cccnc2)c1	none
Cn1c(=O)n(C)c2cc(/C=C(/C#N)C(=O)NCc3ccco3)ccc21	none
Cc1ccc(NC(=O)c2cccc(C(=O)OC(C)C)n2)c(Br)c1	Cycloheximide cs 22.9, Shiga inhibitor 74.6
Cc1ccc(C(NC(=O)NN2CCN(C)CC2)C(Cl)Cl)cc1F (stereo not drawn)	Cycloheximide cs 32, Shiga inhibitor 79
Cc1cccc(C)c1NC(=O)C(=O)c1cn(C)c2ccccc12	none
CC(C)(C)c1ccc(-c2nc3cc(N)ccc3o2)cc1	Cycloheximide cs 51, Shiga inhibitor 94
CC(=O)Nc1cccc(NC(=O)CSc2nc(C)c(C)c(C)c2C#N)c1	TbPYK inhibitor inconclusive, Cycloheximide cs 11
Cc1ccc(CNC(=O)C(CC(C)C)NS(=O)(=O)c2ccc3c(c2)oc(=O)n3C)cc1 (stereo not drawn)	none (no result: Giardia FBPA inh, Cycloheximide cs, LmPK inh, Shiga inhibitor)
CCn1nnnc1SCC(=O)c1ccc2c(c1)OCCO2	Cycloheximide cs 52, Shiga inhibitor 113 (no result: Giardia FBPA inh)
Cc1c(/C(O)=C2/C(=O)C(=O)N(Cc3cccnc3)C2c2cccs2)cnn1-c1ccccc1 (stereo not drawn)	Cycloheximide cs 52, Shiga inhibitor 168
Cn1cccc1C(=O)N1CCC2(CCN(Cc3ccc(C#N)cc3)CC2)CC1	none (no result: Sm TGR inh, Cycloheximide cs, LmPK inh, Shiga inhibitor)
CCC1Sc2ccc(S(=O)(=O)CCC(=O)N3CCc4ccccc43)cc2NC1=O (stereo not drawn)	Sm TGR inh inconclusive (no result: Giardia FBPA inh)
Nc1c(C(=O)N/N=C/c2ccc(Cl)cc2)cnn1-c1ccccc1	none
CNC(=O)c1cc2c(s1)CCCCCC2	none
CCn1c(NCc2ccccn2)nc2ccccc21	Cycloheximide cs 21
O=C(NCC1CC1)[C@]1(C(F)(F)F)C[C@H](CCC2CCCCC2)CCCO1	none (no result: Sm TGR inh, LmPK inh)
